Bioassay records: PubChem, National Center for Advancing Translational Sciences (NCATS)
Sampled rows, rich in hits. Any-hit rate of the full collection: about 8%.
Gal4-VP16 FLuc = VP16 counterscreen qHTS for inhibitors of ROR gamma transcriptional activity; Drosophila S2 Gal4-VP16 UAS-luciferase, luminescence, 20 h; Potency, µM (doses to about 53.6 µM), for inactives: at the top dose activity, negative = inhibition, usual class: inhibitors; hit rate 3.5% among 310,000;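 note: Gal4-VP16 expression switched on by copper sulfate through the metallothionein promoter; potency is the fitted concentration of half-maximal effect; nearly all actives have a fitted effect of over 50% in size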
ELG1 repair inh = qHTS screen for small molecules that inhibit ELG1-dependent DNA repair in human embryonic kidney (HEK293T) cells expressing luciferase-tagged ELG1. Potency, µM (titrated, usually from 46.1 µM), for inactives: top-dose activity change, negative = inhibition, most hits filed as inhibitors. HEK293T ELG1-luciferase reporter, luminescence, 16 h; DNA damage induced by 5-fluorouridine. hit rate 2.3% among 330,000. AID 504467, 2011; note: potency is the fitted concentration of half-maximal effect; nearly all actives have a fitted effect of over 55% in size
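5-Fluorouridine DNA damage + compound/DMSO, 2,000 cells/well, 16 h, 37 °C/5% CO2. ONE-Glo, 30 min RT, luminescence. Readout = decrease in reporter signal.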
Coupling enz = qHTS Assay for Inhibitors of Fructose-1,6-bisphosphate Aldolase from Giardia Lamblia: Coupling assay counterscreen; coupling enzyme system counterscreen, AmpLite Red fluorescence; activity change, negative = inhibition, % at 58.2 µM, hits read low; hit rate 0.67% among 290,000; AID 2472, 2010; in the data active = activity change below about -30%
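Activity here indicates interference with the coupling reaction, not aldolase inhibition. Compounds at 57.5 uM final met coupling enzymes for 10 min at RT; substrate and AmpLite Red detection followed, with a 525/598 nm fluorescence read after 20 min.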
RORgamma inh = qHTS for inhibitors of ROR gamma transcriptional activity. Nuclear receptor ROR-gamma (Mus musculus), P51450. Drosophila S2 Gal4-RORgamma UAS-luciferase reporter, 20 h. Potency, µM (titrated, usually from 53.6 µM), without a hit: at the highest dose activity change, negative = inhibition, most hits filed as inhibitors. hit rate 5.4% among 310,000; note: potency is the fitted concentration of half-maximal effect; nearly all actives have a fitted effect of over 60% in size
Target sequence (P51450 whole entry, looked up, the tested form may be a part): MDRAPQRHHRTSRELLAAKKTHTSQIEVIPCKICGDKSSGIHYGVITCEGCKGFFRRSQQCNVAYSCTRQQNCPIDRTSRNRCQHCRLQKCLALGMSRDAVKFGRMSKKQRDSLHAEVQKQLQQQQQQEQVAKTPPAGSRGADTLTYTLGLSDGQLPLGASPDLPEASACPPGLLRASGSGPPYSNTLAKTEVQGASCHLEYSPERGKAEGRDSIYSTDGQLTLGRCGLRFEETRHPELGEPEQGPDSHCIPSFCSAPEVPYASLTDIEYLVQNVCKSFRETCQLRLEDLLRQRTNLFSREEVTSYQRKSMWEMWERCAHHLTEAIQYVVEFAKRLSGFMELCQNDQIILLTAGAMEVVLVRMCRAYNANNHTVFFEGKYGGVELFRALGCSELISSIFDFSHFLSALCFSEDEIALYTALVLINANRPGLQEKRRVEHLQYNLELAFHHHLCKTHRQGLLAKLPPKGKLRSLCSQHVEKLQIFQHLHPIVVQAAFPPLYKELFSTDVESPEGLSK
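Drosophila Schneider cells stably carrying a metallothionein-driven Gal4 DBD–ROR gamma fusion and a UAS-Photinus luciferase reporter were exposed to compound for 1 hr, then induced with copper sulfate (700 uM final) for 20 hr at ambient temperature before luminescence reading.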
TSHR antagonist = Antagonists of the Thyroid Stimulating Hormone Receptor: HTS campaign. activity change, negative = inhibition, % at 11.5 µM. AID 504810, 2011. TSHR-expressing cells, TSH-stimulated cAMP HTRF, 2 h; active compounds read low. hit rate 0.2% among 330,000;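 active = activity change below a set negative limit, meaning inhibition stronger than a set level, cut at about -70% in these data; inconclusive = activity change between two set negative limits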
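Antagonism was scored as loss of TSH-driven cAMP in TSHR cells, stimulated with 4nM TSH (EC80) for 2 hours at 37 deg C and detected by homogeneous HTRF competition immunoassay.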
Numbers without * were called inactive; ? = inconclusive; · = not tested or not shown. Unless noted, calls come from the whole dose curve; as a rule, active = well fitted curve in the direction sought with a large enough effect; inconclusive = small, poorly fitted or top-dose-only effect, or another doubt; inactive = no such curve, though single readings can be large; an effect the other way counts as inactive or inconclusive. % is set by controls: 0 for no effect and ±100 for the full control effect.

SMILES | Gal4-VP16 FLuc | ELG1 repair inh | Coupling enz | RORgamma inh | TSHR antagonist
COc1ccc(N2CCC(CNC(=O)Nc3cccc(OC)c3)C2)cc1 (stereo unspecified) | 16% | -24% | 0 | 18% | -5
Cc1scc(C(=O)N/N=C/c2ccc(OCC(C)C)cc2)c1C | ? | ? | -1 | 11µM* | -12
Nc1[nH]c(N=NC(=O)c2ccccc2O)c2ccccc12 | ? | ? | -8 | ? | -9
CN(Cc1ccc(F)cc1)C(=O)c1cccc(S(=O)(=O)N2CCN(c3ccc(F)cc3)CC2)c1 | · | ? | · | · | -1
Brc1ccc2ncnc(NCc3ccccc3)c2c1 | ? | 4.1µM* | 2 | ? | -39
CCOC(=O)c1c(C)[nH]c(C(=O)OC/C(O)=C(\C#N)c2nc3ccccc3[nH]2)c1C | ? | ? | -1 | ? | -10
CCCc1ccc(C(=O)O/N=C(\N)c2ccccn2)cc1 | 11µM* | ? | 2 | 13µM* | -1
S=c1nc(-c2ccccc2)[nH]c2ccccc12 | 7.1µM* | -6% | 0 | 0.79µM* | -5
CCOC(=O)N1CCN(C(=O)c2cn(C)c3ccc(S(=O)(=O)N4CCOCC4)cc3c2=O)CC1 | -10% | 18% | · | 0% | 13
CN(Cc1ccccc1F)C(=O)c1sccc1-c1ccccc1 | 4% | -2% | · | 9% | -4
Cc1ccc(-n2c(-c3ccccc3)c[nH]c2=S)cc1 | 6.3µM* | 0% | -2 | 2.2µM* | -26
CCC(=O)NNc1nc2c(C)c(C)ccc2s1 | -29% | ? | 2 | 7.9µM* | 3
Cc1ccc(S(=O)(=O)N2CCOCC2)cc1NCC(=O)Nc1ccc(OC(F)(F)F)cc1 | · | 16% | · | · | -2
CCOC(=O)c1cnc2ccccc2c1NCc1ccco1 | ? | -4% | 0 | 6.3µM* | -26
C/C(=N\NC(=O)c1ccccc1)c1ccc2c(c1)OCO2 | ? | ? | 2 | 20% | 2
Cn1c(N)c(C(=O)COC(=O)c2ccc3c(c2)OCCO3)c(=O)n(C)c1=O | -3% | 10% | 1 | 11% | -11
CCn1c(C)nnc1SCC(=O)Nc1ccc(Cl)cc1 | 5% | 13% | -3 | 41% | 10
C=CCn1c(C(CCCC)CC(O)COCC(C)C)n[nH]c1=S (stereo unspecified) | ? | -8% | 0 | 10µM* | -21
Cc1[nH]nc2c1C(c1ccsc1C)C(C#N)=C(N)O2 (stereo unspecified) | -3% | ? | -7 | ? | -4
Cc1cc(C)nc(SC(C(=O)O)c2ccccc2)n1 (stereo unspecified) | -1% | ? | 0 | 6% | -4
CN(C)/C=C/C(=O)c1cccc(Cl)c1 | 10µM* | ? | 2 | 11% | 13
C/C=C(\C)C(=O)NNC(=O)c1sc(-c2ccccc2)nc1C | -13% | 15% | 2 | -8% | 1
COc1cccc(-n2cnc3cccc(N)c32)c1 | 17% | -17% | -15 | -5% | -4
Nc1cccc(-c2nc3cc(S(=O)(=O)c4ccc5oc(-c6cccc(N)c6)nc5c4)ccc3o2)c1 | 5µM* | 19% | 1 | 4.5µM* | -12
Cc1cccc(NC(=S)N2CCN(S(=O)(=O)c3ccc(F)cc3)CC2)c1 | -16% | -5% | 3 | 13µM* | -2
Cc1ccc(NC(=O)NN2CCN(C)CC2)cc1C | 1% | 8% | 2 | -1% | 10
CC(=O)Nc1cccc(C(=O)/C=C/c2ccc(/C=C/C(=O)c3cccc(NC(C)=O)c3)cc2)c1 | ? | ? | 3 | 10µM* | -18
CCOC(=O)c1ccc(NC(=O)COc2ccc(CNCCO)cc2OCC)cc1 | -8% | -3% | 3 | -5% | 2
COc1cc(-c2n[nH]c(=S)n2-c2ccc(C)cc2)cc(OC)c1OC | 0% | ? | -7 | 15% | 9
